Screening results from PubChem BioAssay.
The list is not random: actives were taken first. Their share in the collection is about 7.4%.
SNCA expr inh: inhibitors of alpha-synuclein (SNCA) gene expression | AID 1671194 | HEK-293 SNCA-luciferase knock-in, luminescence, 24 h | 140,000 compounds, 0.17% hits | Potency, µM (doses to about 57.2 µM), for the others: top-dose activity change, negative = inhibition, actives largely listed as inhibitors;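 further: plate controls were DMSO cells for no effect and cell-free wells for full effect; nearly all actives have a fitted effect of over 45% in size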
HEK293 viab: reduces viability of HEK-293 SNCA reporter cells; HEK-293-SNCA-luc viability, GF-AFC fluorescence, 24 h; Potency, µM (highest dose often 57.1 µM), for inactives: at the top dose activity change, negative = cytotoxicity, most hits filed as cytotoxic; 150,000 compounds, 0.12% hits; AID 1671193;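 further: 0% = DMSO-treated cells and -100% = medium-only wells without cells; nearly all actives have a fitted effect of over 30% in size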
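HEK-293-SNCA-luc cells (1500/well) plated 24 h, then exposed 24 h to a dilution series; GF-AFC added 30 min at 37C, fluorescence 405/540 nm; normalised to medium-only and DMSO wells, Hill fit.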
HEK293 tox: HEK 293 cell cytotoxicity. HEK 293 viability, ATP luminescence (CellTiter-Glo), 48-72 h. Potency, µM (series often up to 115 µM), for inactives: at the highest dose activity change, negative = cytotoxicity, hits mostly inhibitors. 94,000 compounds, 6.6% hits; further: nearly all actives have a fitted effect of over 60% in size
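CellTiter-Glo luminescence (cellular ATP) was read after 48 or 72 hr of compound exposure at 37 degree Celsius. Cells were HEK 293 plated at 250 cells/well.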
NPR1 antag: antagonists of human natriuretic peptide receptor Npr1; P16066; HEK293 hNpr1 GloSensor cGMP, ANP-stimulated luminescence; Potency, µM (top dose mostly 46.3 µM), for the others: at the highest dose activity change, negative = inhibition, actives largely listed as inhibitors; 76,000 compounds, 1.6% hits; AID 1347048; calls by dose curve; further: nearly all actives have a fitted effect of over 60% in size
Target sequence (P16066 whole entry, looked up): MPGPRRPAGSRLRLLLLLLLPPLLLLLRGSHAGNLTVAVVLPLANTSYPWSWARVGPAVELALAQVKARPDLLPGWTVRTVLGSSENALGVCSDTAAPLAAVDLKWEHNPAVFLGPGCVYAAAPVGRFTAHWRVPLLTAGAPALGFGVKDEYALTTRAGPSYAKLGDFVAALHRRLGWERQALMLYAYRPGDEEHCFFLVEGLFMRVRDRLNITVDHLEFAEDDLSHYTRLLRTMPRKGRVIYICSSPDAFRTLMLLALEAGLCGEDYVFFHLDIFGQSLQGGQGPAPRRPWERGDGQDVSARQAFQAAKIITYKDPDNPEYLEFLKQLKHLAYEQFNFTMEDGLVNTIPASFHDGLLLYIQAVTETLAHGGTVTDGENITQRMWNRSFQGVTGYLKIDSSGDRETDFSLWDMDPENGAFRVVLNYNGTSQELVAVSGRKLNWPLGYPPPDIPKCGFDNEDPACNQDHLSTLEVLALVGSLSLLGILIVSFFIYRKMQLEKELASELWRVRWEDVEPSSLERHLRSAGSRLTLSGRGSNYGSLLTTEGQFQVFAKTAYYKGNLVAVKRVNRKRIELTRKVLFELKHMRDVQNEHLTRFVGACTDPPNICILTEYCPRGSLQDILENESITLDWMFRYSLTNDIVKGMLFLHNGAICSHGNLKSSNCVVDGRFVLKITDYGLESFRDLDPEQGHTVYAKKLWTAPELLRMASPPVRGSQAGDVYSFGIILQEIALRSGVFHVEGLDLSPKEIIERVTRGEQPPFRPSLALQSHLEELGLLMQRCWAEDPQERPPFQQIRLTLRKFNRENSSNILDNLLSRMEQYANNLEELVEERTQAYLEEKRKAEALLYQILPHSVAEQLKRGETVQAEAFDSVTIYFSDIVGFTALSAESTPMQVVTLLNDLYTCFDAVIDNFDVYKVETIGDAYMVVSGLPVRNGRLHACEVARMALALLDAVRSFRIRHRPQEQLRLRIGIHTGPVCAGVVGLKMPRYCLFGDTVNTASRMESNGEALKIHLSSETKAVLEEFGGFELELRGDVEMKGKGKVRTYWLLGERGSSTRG
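HEK293 cells stably expressing human Npr1 and cGMP GloSensor pGS-40F, loaded 2 h with 2% GloSensor reagent, given compound 30 min at room temperature. Luminescence read before and 20 min after 0.1 nM hNppA.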
3T3 cytotox: kills NIH 3T3 cells | Potency, µM (top dose mostly 96.7 µM), for the others: at the top dose activity change, negative = cytotoxicity, usual class: inhibitors | 94,000 compounds, 4.3% hits | NIH 3T3 viability, CellTiter-Glo ATP luminescence, 48-72 h; further: nearly all actives have a fitted effect of over 55% in size
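Luminescent ATP readout (CellTiter-Glo, 10 min RT) after 48 or 72 hr compound exposure of NIH 3T3 cells seeded at 400 cells/well in 1536-well format; quantitative HTS.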
FLuc inh: inhibitors of firefly (Photinus pyralis) luciferase. P08659. purified P. pyralis luciferase, luminescence, biochemical. Potency, µM (titrated, usually from 115 µM), hits mostly inhibitors. 76,000 compounds, 2.5% hits. AID 1347043; further: nearly all actives have a fitted effect of over 65% in size
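Inhibitors were tested against purified firefly luciferase in a biochemical, low-substrate format (both substrates at 10uM) and luminescence measured with a CCD imager.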
* hit, by the source's call; i = inactive; u = inconclusive; x = no result given; [ ] = dose if it differs, or a comment. Unless noted, the call rests on the fitted dose curve; in most records, active means well fitted curve in the direction sought with a large enough effect; inconclusive means small, poorly fitted or top-dose-only effect, or another doubt; inactive means no such curve, though single readings can be large; an effect the other way counts as inactive or inconclusive. Unless noted, on the % scale 0 is the no-effect control and ±100 the full control effect; potency means the concentration at half of the fitted maximal effect.

SMILES	SNCA expr inh	HEK293 viab	HEK293 tox	NPR1 antag	3T3 cytotox	FLuc inh
O=C(CC1CCCN(c2cnn(CC3CC3)c(=O)c2)C1)NCCc1c[nH]c2ccccc12 (stereo unspecified)	6.5%	-1.7%	79.4µM*	-1.3%	u	i
CC(=O)N1CC2(CCCN2Cc2ccc(Cl)cc2)Cc2ccccc21 (stereo unspecified)	u	-4.6%	u	x	u	x
Cc1cccc(N(C)C(=O)Cn2c(-c3cccc(Cl)c3)nc(C)c(CCO)c2=O)c1	-18.9%	-18.1%	35.5µM*	-9.3%	u	i
CN1CC2(CCN(C(=O)CC3CCCC3)CC2)CC1CN1CCOCC1 (stereo unspecified)	7.9%	17.9%	-7.1%	x	-22.7%	x
O=C(NCCCc1ccccc1)C1CCN(c2nccc(Nc3ccccc3F)n2)CC1	u	u	35.5µM*	x	u	x
Cc1cccc(OCCc2noc(C3CNC3)n2)c1	u	u	28.2µM*	u	28.2µM*	i
COc1ccc(-c2cc(C(=O)NCCc3cnc[nH]3)c3c(c2)N(C)CCO3)cc1OC	23.7%[87.6 µM]	-15.8%[87.6 µM]	-29.0%[172 µM]	4.5%[70.6 µM]	u	i
O=C(c1cccc(F)c1)N1CCCC(Cc2noc(-c3ccccc3)n2)C1 (stereo unspecified)	u	3.55µM*	u	-9.0%	31.6µM*	i
COc1ccc(OC)c(CNC(=O)C2COc3ccccc3C2)c1 (stereo unspecified)	11.9%	15.4%	x	x	x	x
COc1ccc(-c2noc(-c3ncn4c3COC(c3ccc(F)cc3)C4)n2)cc1OC (stereo unspecified)	2.6%	1.8%	u	3.7%	28.2µM*	i
O=c1n(-c2ccc([N+](=O)[O-])cc2)nc2n1CCN(CC1CC1)C2	144.4%[87.6 µM]	-29.8%[87.6 µM]	35.5µM*	u	u	u
Cc1noc(C)c1[S+](=O)([O-])N1CCC(C(=O)N2CCC(N3CCOCC3=O)CC2)CC1	9.8%	7.7%	i	x	i	x
COC(=O)N1CCc2nc(-c3ccc(OC)cc3)nc(-c3ccccc3)c2C1	-2.5%	2.3%	u	-14.7%	u	i
NCc1cccc(-c2cccc(O)c2)c1	29.7%[87.6 µM]	-3.0%[87.6 µM]	-11.2%[172 µM]	x	-21.2%[138 µM]	x
Cn1c(CO[C@H]2CN(Cc3cnc4ccccc4c3)C[C@H]2F)nc2ccccc21	0.0%[87.6 µM]	-23.1%[87.6 µM]	79.4µM*	u	u	i
COCCC1(CO)CCCN(Cc2ccc(C#N)cc2)C1 (stereo unspecified)	27.5%	4.8%	i	3.0%	-9.2%	i
COc1cccc(-c2cc3c(=O)n(CC(O)c4ccccc4)ccn3n2)c1 (stereo unspecified)	44.0%	-14.4%	35.5µM*	-29.8%	-29.3%	3.55µM*
O=C(c1ccc(-c2ncc3cnc(-c4ccccc4)cn23)cc1)N1CCS(=O)(=O)CC1	6.1%[87.6 µM]	0.1%[87.6 µM]	4.9%[172 µM]	-2.0%[70.6 µM]	u	i
O=C(Nc1ccccc1)NC1CCN(c2ccc3nnc(C4CC4)n3n2)C1 (stereo unspecified)	x	x	-12.7%	x	-28.4%	x
O=C(NCc1ccccc1)c1cnc2n1CCN(Cc1ccccc1F)CC2	u	-16.2%[87.6 µM]	28.2µM*	-8.4%[70.6 µM]	u	i
CSCCNC(=O)C1CCCN1c1nccc(Nc2ccc(C)cc2)n1 (stereo unspecified)	-13.0%	-12.2%[12.5 µM]	79.4µM*	x	-7.3%	x
COc1nc2nc(CCc3ccccc3)n(C)c2cc1Nc1ccncn1	111.8%[87.6 µM]	-4.1%[87.6 µM]	-2.7%[172 µM]	-4.4%[70.6 µM]	u	50.1µM*
C=CC(=O)Nc1cccc(Nc2nc(Nc3ccc(OCCOC)cc3)ncc2F)c1	x	9.47µM*	x	x	x	x
CC(C)CCNC(=O)CCC1CCN(C(=O)c2ccccc2F)CC1	122.1%	-7.6%	-22.3%	-3.4%	-27.8%	28.2µM*
Cc1c(F)cccc1NC(=O)Nc1cccc(-c2ccc(N3CCOCC3)nn2)c1	23.0%	0.6%	-11.3%	u	-26.4%	0.631µM*
SMILES	SNCA expr inh	HEK293 viab	HEK293 tox	NPR1 antag	3T3 cytotox	FLuc inh
CC1OC2OC3C(OCC(O)C3O)OC(=O)C34CCC(C)(C)CC3C3=CCC5C6(C)CC(O)C(OC7OC(CO)C(O)C(O)C7OC7OCC(OC(=O)CC(C)(O)CC(=O)OC1C(OC1OCC(O)C(O)C1O)C2O)C(O)C7O)C(C)(CO)C6CCC5(C)C3(C)CC4O (stereo unspecified)	x	5.19µM*	x	x	x	x
COc1ccc(C2=NN(S(C)(=O)=O)C(c3cn(-c4ccccc4)nc3-c3cccs3)C2)cc1 (stereo unspecified)	-11.4%	6.6%	x	x	x	x
O=C(O)Cn1ccc2cc(OCc3cccc(-c4ccc(F)cc4F)c3)cnc21	8.2%[87.6 µM]	1.5%[87.6 µM]	u	4.5%[70.6 µM]	-3.0%[138 µM]	20µM*
Oc1ccc(-c2nc(C3CC3)nc3c2CN(Cc2ccc(OC(F)(F)F)cc2)CC3)cc1	8.6%	5.6%	u	1.0%	u	i
CN1CC(=O)N(C2CCCC2)Cc2c1ncnc2N1CCCC1	3.8%[87.6 µM]	-16.7%[87.6 µM]	-22.0%[172 µM]	x	-9.9%[138 µM]	x
O=c1c2nc(-c3cccc(O)c3)ccc2ncn1-c1ccccc1	15.2%[87.6 µM]	-6.6%[87.6 µM]	u	3.2%[70.6 µM]	8.91µM*	70.8µM*
COc1ccc(CNC(=O)C[C@@H]2C[C@@H](C(C)C)[C@H](CNC(=O)c3ccc(C#N)cc3)C=C2C)cc1	u	u	u	-9.5%	u	i
O=C(NCc1ccc(C(F)(F)F)cc1)C1CCN(Cc2ccccc2-c2cccnc2)CC1	-11.0%	5.7%	u	x	u	x
O=C(c1ccc(-c2cccs2)cc1)N1CCC(N[S+](=O)([O-])c2cccs2)CC1	-4.2%	5.2%[12.5 µM]	44.7µM*	x	u	x
COc1ccc2cc(C3CN(Cc4nc(C(N)=O)no4)CCO3)ccc2c1 (stereo unspecified)	36.5%	-4.6%	-3.4%	3.0%	-26.5%	i
CC(C)c1nc2c(c(-c3ccc(O)cc3)n1)CCN(Cc1ccsc1)CC2	-9.7%	3.4%	u	-2.9%	u	i
CC(=O)Nc1ccc(CN2CCC3(CC2)CC(=O)c2ccc(Cl)cc2O3)cc1	36.6%	-8.5%	50.1µM*	12.3%	u	i
O=C1NC2(CCN(Cc3ccc(F)cc3)CC2)COc2ccccc21	u	-4.1%[87.6 µM]	63.1µM*	8.2%[70.6 µM]	-22.0%[138 µM]	i
Cc1nn(-c2cccc(Br)c2)c(C)c1[C@@H]1C=C[C@@H](NCc2cccc(C#N)c2)C1	-2.6%	u	u	-19.9%	u	39.8µM*
COc1ccc(-c2noc([C@@H]3C[C@@H](O)CN3Cc3ccc(F)cc3)n2)cc1	148.5%[87.6 µM]	-2.5%[87.6 µM]	u	-9.5%[70.6 µM]	-16.7%[174 µM]	44.7µM*
